Counter-ions that a name gives are not always drawn.

The assay has as its system HeLa. Description: percent cells in G1 phase; higher = more G1 arrest. Particulars: 10 µM; 20 h. The procedure:
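HTS of 79,827 drug-like compounds at 10 uM. HeLa cells in 384-well plates were treated for 20 h, fixed, stained with Vybrant DyeCycle Green and scanned on an Acumen eX3 cytometer to give per-well cell cycle profiles (% cells in each phase). The plate Z' was 0.51. Only hits are listed: G1 hits >4 SD and S hits >5 SD from the mean.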
On to `C[C@@H]1C[C@H]2[C@@H]3C[C@H](F)C4=CC(=O)C=C[C@]4(C)[C@@]3(Cl)[C@@H](O)C[C@]2(C)[C@H]1C(=O)COC(=O)C(C)(C)C` [Clocortolone pivalate] (hit class: S-phase inhibitor), for which the “percent cells in G1 phase” value is 43.2%.

Regarding `C[C@@H]1CCC[C@H](C)N1NC(=O)c1ccc(Cl)c(S(N)(=O)=O)c1` [Clopamide] (hit class: G1-phase inhibitor), the “percent cells in G1 phase” value came to 70.5%.

As for `COc1[nH]c2ccccc2c1C=NO` (hit class: S-phase inhibitor), the “percent cells in G1 phase” value turned out to be 59.4%.

In the case of `COc1ccc(CSc2nncn2N)cc1` (hit class: S-phase inhibitor), the “percent cells in G1 phase” value came to 61.4%.

Turning to `COc1ccc(C(=O)c2coc3ccc(OC)cc3c2=O)cc1` (hit class: G1-phase inhibitor), the “percent cells in G1 phase” value was found to be 70.5%.

With `Cc1ccc(-c2cc(-c3ccccc3Cl)[nH]n2)c(O)c1` (hit class: G1-phase inhibitor), the “percent cells in G1 phase” value was 69.2%.

As to `CCN(CC)Cc1c(O)ccc2c(=O)c(-c3ccccc3)coc12` (hit class: S-phase inhibitor), the “percent cells in G1 phase” value is 55.9%.

As for `COc1c(C)c2c(c(O)c1C/C=C(\C)CCC(=O)O)C(=O)OC2` [Mycophenolic acid] (hit class: S-phase inhibitor), the “percent cells in G1 phase” value was 39%.

As to `Cn1c(SCc2ccccc2)nc2ccccc2c1=O` (hit class: S-phase inhibitor), the “percent cells in G1 phase” value was determined as 60%.

On to `Cc1cc(N2CCCCC2)c(F)cc1[N+](=O)[O-]` (hit class: S-phase inhibitor), for which the “percent cells in G1 phase” value amounted to 44.7%.

Take `CC[C@@H](C(=O)[C@@H](C)[C@@H](O)[C@H](C)CCc1ccc(C)c(O)c1C(=O)O)[C@H]1O[C@](CC)([C@H]2CC[C@](O)(CC)[C@H](C)O2)C[C@@H]1C` [Lasalocid sodium salt] (hit class: G1-phase inhibitor): the “percent cells in G1 phase” value came to 73.9%.

For `Cc1cc([N+](=O)[O-])ccc1NCc1ccc(F)c(F)c1` (hit class: G1-phase inhibitor), the “percent cells in G1 phase” value stood at 69.8%.

Turning to `CC(=O)C1=C(O)C(=O)N(CC(=O)O)C1c1ccccc1F` (configuration not stated) (hit class: S-phase inhibitor), the “percent cells in G1 phase” value was 61.1%.

For `O=C(COc1ccc(Cl)cc1)NC(Cc1c[nH]c2ccccc12)C(=O)O` (configuration not stated) (hit class: G1-phase inhibitor), the “percent cells in G1 phase” value worked out at 69%.

In the case of `O=C1c2c(O)ccc(O)c2C(=O)c2c(NCCNCCO)ccc(NCCNCCO)c21` [Mitoxantrone dihydrochloride] (hit class: G1-phase inhibitor), the “percent cells in G1 phase” value was 70%.

As for `c1ccc2c(c1)Nc1nc3ccccc3nc1O2` (hit class: G1-phase inhibitor), the “percent cells in G1 phase” value was determined as 70.5%.

As to `Nc1ccn([C@H]2CC[C@@H](CO)O2)c(=O)n1` [Zalcitabine] (hit class: S-phase inhibitor), the “percent cells in G1 phase” value was 45.1%.

These data come from the supplement of paper PMC4237247.
